The panel holds about 79,000 compounds, 15% with a hit somewhere; the sample as a whole holds those more often. Activity calls are given as the source filed them. Rule as the data show it: active = growth inhibition above about 70%; inactive = the rest.
How the values were obtained:
[1] = NCI Yeast Anticancer Drug Screen. Data for the rad50 strain (AID 155);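 also: 0% = growth of vehicle-only cultures of the same strain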; conditions: S. cerevisiae rad50 strain growth inhibition, active compounds read high
How it was run: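 A DNA repair-deficient yeast mutant serves as the test organism; compound-induced growth inhibition is calculated against vehicle-treated cells.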

[2] = NCI Yeast Anticancer Drug Screen. Data for the mec2-1 strain (AID 157); conditions: S. cerevisiae mec2-1 strain, active compounds read high
How it was run: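 Readout is yeast growth inhibition, normalised to vehicle-treated controls, in the mec2-1 strain exposed to compound.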

[3] = NCI Yeast Anticancer Drug Screen. Data for the sgs1 mgt1 strain (AID 161);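 also: 0% = growth of cultures given vehicle only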; conditions: S. cerevisiae sgs1 mgt1 strain, active compounds read high
How it was run: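 Growth of a repair-deficient yeast mutant was monitored after compound treatment and expressed as inhibition relative to vehicle-treated cultures.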

[4] = NCI Yeast Anticancer Drug Screen. Data for the cln2 rad14 strain (AID 165);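 also: 0% = growth equal to vehicle treated cultures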; conditions: S. cerevisiae cln2 rad14 strain, active compounds read high
How it was run: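 Relative to vehicle controls, growth inhibition of compound-treated cln2 rad14 yeast was recorded.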

[5] = NCI Yeast Anticancer Drug Screen. Data for the bub3 strain (AID 167); conditions: S. cerevisiae bub3 mutant strain, active compounds read high
How it was run: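 Inhibition values come from growth of compound-treated mutant yeast normalised to vehicle-treated controls.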

[6] = NCI Yeast Anticancer Drug Screen. Data for the mlh1 rad18 strain (AID 175); conditions: S. cerevisiae mlh1 rad18 strain growth inhibition, active compounds read high
How it was run: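 Test agents were incubated with a yeast strain of defined genotype (DNA damage repair defect). Inhibition of growth was derived by comparison with vehicle-exposed cultures.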

[7] = at 5.0 µM (retest, dose inferred, filed as 0.5)
[8] = at 50.0 µM (retest, dose inferred, filed as 5.0)

Measured: growth inhibition

CCN(CC)c1ccc(NC(CC(O)c2ccccc2)c2ccccc2)cc1 (configuration not stated)
inactive: [1]; [7] -14% | [1]; [8] 1% | [1]; at 50.0 µM -24% | [2]; [7] -3% | [2]; [8] -1% | [2]; at 50.0 µM 5.8% | [3]; [7] -5% | [3]; [8] 5% | [3]; at 50.0 µM -0.8% | [4]; [7] -5% | [4]; [8] -3% | [4]; at 50.0 µM 51.5% | [5]; [7] -4% | [5]; [8] 2% | [5]; at 50.0 µM 21.1% | [6]; [7] -5% | [6]; [8] -7% | [6]; at 50.0 µM 24.5%

S=C(C(=S)N1CCOCC1)N1CCOCC1
inactive: [1]; [7] 14% | [1]; [8] 16% | [1]; at 50.0 µM 0.05% | [2]; [7] 12% | [2]; [8] 16% | [2]; at 50.0 µM 26.1% | [3]; [7] 19% | [3]; [8] 27% | [3]; at 50.0 µM 12.8% | [4]; [7] 15% | [4]; [8] 12% | [4]; at 50.0 µM -16.8% | [5]; [7] 22% | [5]; [8] 23% | [5]; at 50.0 µM 11.8% | [6]; [7] 16% | [6]; [8] 16% | [6]; at 50.0 µM 7.95%

OC(c1ccccc1)(c1ccccc1)C1CCCCC1
active: [1]; [8] 97% | [2]; [8] 97% | [3]; [8] 98% | [4]; [8] 96% | [5]; [8] 97% | [6]; [8] 97%
inactive: [1]; [7] 14% | [1]; at 50.0 µM 25.5% | [2]; [7] 7% | [2]; at 50.0 µM 1.7% | [3]; [7] -4% | [3]; at 50.0 µM 40.1% | [4]; [7] -8% | [4]; at 50.0 µM -5.35% | [5]; [7] -13% | [5]; at 50.0 µM 5.95% | [6]; [7] 2% | [6]; at 50.0 µM 9.9%

O=C(O)C1C2CC3CC(C2)CC1C3 (configuration not stated)
active: [5]; [8] 86% | [5]; at 50.0 µM 75.5% | [6]; [8] 82%
inactive: [1]; [7] 2% | [1]; [8] 42% | [1]; at 50.0 µM 20% | [2]; [7] 8% | [2]; [8] 47% | [2]; at 50.0 µM 5.85% | [3]; [7] 7% | [3]; [8] 60% | [3]; at 50.0 µM -4.9% | [4]; [7] 3% | [4]; [8] 21% | [4]; at 50.0 µM -67.8% | [5]; [7] 16% | [6]; [7] 0% | [6]; at 50.0 µM 9.35%

Cn1c(=S)c2[nH]c(SCCN3CCCCC3)nc2n(C)c1=O
inactive: [1]; [7] 40% | [1]; [8] 54% | [2]; [7] 28% | [2]; [8] 46% | [3]; [7] 20% | [3]; [8] 69% | [4]; [7] 28% | [4]; [8] 28% | [4]; at 50.0 µM 54.5% | [5]; [7] 37% | [5]; [8] 57% | [6]; [7] 22% | [6]; [8] 55%
active: [1]; at 50.0 µM 97.2% | [2]; at 50.0 µM 99.3% | [3]; at 50.0 µM 99.2% | [5]; at 50.0 µM 97.8% | [6]; at 50.0 µM 98.5%

C/C(=N/NC(=S)Nc1ccc([N+](=O)[O-])cc1)c1cccc(/C(C)=N\NC(=S)Nc2ccc([N+](=O)[O-])cc2)n1
inactive: [1]; [7] 14% | [1]; [8] 50% | [1]; at 50.0 µM 19.6% | [2]; [7] 5% | [2]; at 50.0 µM 0.15% | [3]; [7] 15% | [3]; at 50.0 µM 35.5% | [4]; [7] 19% | [4]; at 50.0 µM -7.35% | [5]; [7] 21% | [5]; at 50.0 µM 2.45% | [6]; [7] 10% | [6]; [8] 61% | [6]; at 50.0 µM 14.4%
active: [2]; [8] 72% | [3]; [8] 87% | [4]; [8] 82% | [5]; [8] 94%

O=c1[nH]c2c([N+](=O)[O-])cc(Cl)cc2nc1/C=C(\O)c1ccccn1
inactive: [1]; [7] 8% | [1]; [8] 61% | [1]; at 50.0 µM 51.8% | [2]; [7] -1% | [2]; [8] 26% | [2]; at 50.0 µM 5.8% | [3]; [7] 7% | [3]; [8] 41% | [3]; at 50.0 µM 49.2% | [4]; [7] 4% | [4]; [8] 52% | [4]; at 50.0 µM 37% | [5]; [7] 14% | [5]; [8] 27% | [5]; at 50.0 µM 12.1% | [6]; [7] 11% | [6]; [8] 46%
active: [6]; at 50.0 µM 79.2%

CC(C)=CCc1ccc(O)cc1
inactive: [1]; [7] -24% | [1]; at 50.0 µM -3.15% | [2]; [7] 5% | [2]; at 50.0 µM 25.1% | [3]; [7] -13% | [3]; at 50.0 µM -24.1% | [4]; [7] 5% | [4]; at 50.0 µM 34.8% | [5]; [7] -10% | [5]; at 50.0 µM 53.9% | [6]; [7] 1% | [6]; at 50.0 µM 1.75%
active: [1]; [8] 97% | [2]; [8] 98% | [3]; [8] 98% | [4]; [8] 96% | [5]; [8] 99% | [6]; [8] 97%

CC(=O)OC(c1ccc(Cl)cc1)c1ccc(Cl)cc1
inactive: [1]; [7] -43% | [1]; [8] 1% | [1]; at 50.0 µM 16.5% | [2]; [7] -11% | [2]; [8] -8% | [2]; at 50.0 µM -2% | [3]; [7] -7% | [3]; [8] 20% | [3]; at 50.0 µM 18.8% | [4]; [7] -17% | [4]; [8] 4% | [4]; at 50.0 µM 8.85% | [5]; [7] 2% | [5]; [8] 0% | [5]; at 50.0 µM 0.2% | [6]; [7] -22% | [6]; [8] 16% | [6]; at 50.0 µM 18.9%

Source: PubChem BioAssay (NCI)
